DT40 TDP1 CPT: qHTS for Inhibitors of human tyrosyl-DNA phosphodiesterase 1 (TDP1): qHTS in cells in presence of CPT. chicken DT40 Tdp1-/-;hTDP1 cells + 20 nM CPT, ATP luminescence, 48 h. actives 12% (n = 420,000). Potency, µM (doses to about 46.2 µM), for the others: at the highest dose activity change, negative = growth inhibition, most hits filed as inhibitors; note: potency is the fitted concentration of half-maximal effect; % is set by controls: 0 for no effect and ±100 for the full control effect; nearly all actives have a fitted effect of over 55% in size
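Cell growth measured by CellTiter-Glo luminescence after a minimum 48 h, 37 C compound exposure with 20 nM CPT in Tdp1-knockout DT40 cells stably expressing hTDP1, seeded 400/well; qHTS titration format.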
miR-21 act: qHTS Assay for Modulators of miRNAs and/orActivators of miR-21; HeLa miR-21 FLuc reporter, luciferase, 48 h; Potency, µM (highest dose often 38.3 µM), for the others: at the top dose activity change, positive = activation, usual class: activators; 340,000 tested, under 10 active; AID 2288, 2010;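 note: % of control where 0% means no effect; miR-21 action dims this reporter so a rising signal means less miR-21 action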
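HeLa miR-21-FLuc reporter line, endogenous miR-21; 2000 cells/well in DMEM/10% FBS; compound titration up to ~40uM final, 48 h, 37 degree Celsius; luciferase detection reagent, 15 min lysis, CCD luminescence.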
uPA generation: qHTS for Inhibitors of Cell Surface uPA Generation. cell surface uPA generation assay, qHTS. Potency, µM (doses to about 38.3 µM), inactives show at the highest dose activity change, negative = inhibition, usual class: inhibitors. actives 0.31% (n = 330,000); active = well fitted inhibition curve with a large enough effect; inconclusive = small, poorly fitted or top-dose-only effect; inactive = no such curve, though single readings can be large or run the other way; tested in mouse RAW 264.7 cells; note: potency is the fitted concentration of half-maximal effect; % is set by controls: 0 for no effect and ±100 for the full control effect; nearly all actives have a fitted effect of over 55% in size
DT40 TDP1 no CPT: qHTS for Inhibitors of human tyrosyl-DNA phosphodiesterase 1 (TDP1): qHTS in cells in absence of CPT. DT40 Tdp1-/- hTDP1 cells, no CPT, ATP luminescence, 48 h. Potency, µM (titrated, usually from 46.2 µM), for inactives: at the top dose activity change, negative = growth inhibition, actives largely listed as inhibitors. actives 15% (n = 420,000). AID 686978, 2013; note: potency is the fitted concentration of half-maximal effect; % is set by controls: 0 for no effect and ±100 for the full control effect; nearly all actives have a fitted effect of over 55% in size
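Seeded 400 DT40-hTDP1 cells/well (vehicle DMSO, no 20 nM CPT); pinned compounds; ≥48 hr at 37 °C; CellTiter-Glo luminescence as viability measure.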
TDP1 block: qHTS Assay for Inhibitors of Tyrosyl-DNA Phosphodiesterase (TDP1). Potency, µM (top dose mostly 130 µM), for inactives: at the top dose activity change, negative = inhibition, most hits filed as inhibitors. Tyrosyl-DNA phosphodiesterase 1 (Homo sapiens), Q9NUW8. recombinant TDP1, AlphaScreen DNA substrate cleavage. actives 0.28% (n = 350,000); note: potency is the fitted concentration of half-maximal effect; % is set by controls: 0 for no effect and ±100 for the full control effect; nearly all actives have a fitted effect of over 40% in size
Target sequence (Q9NUW8 whole entry, looked up): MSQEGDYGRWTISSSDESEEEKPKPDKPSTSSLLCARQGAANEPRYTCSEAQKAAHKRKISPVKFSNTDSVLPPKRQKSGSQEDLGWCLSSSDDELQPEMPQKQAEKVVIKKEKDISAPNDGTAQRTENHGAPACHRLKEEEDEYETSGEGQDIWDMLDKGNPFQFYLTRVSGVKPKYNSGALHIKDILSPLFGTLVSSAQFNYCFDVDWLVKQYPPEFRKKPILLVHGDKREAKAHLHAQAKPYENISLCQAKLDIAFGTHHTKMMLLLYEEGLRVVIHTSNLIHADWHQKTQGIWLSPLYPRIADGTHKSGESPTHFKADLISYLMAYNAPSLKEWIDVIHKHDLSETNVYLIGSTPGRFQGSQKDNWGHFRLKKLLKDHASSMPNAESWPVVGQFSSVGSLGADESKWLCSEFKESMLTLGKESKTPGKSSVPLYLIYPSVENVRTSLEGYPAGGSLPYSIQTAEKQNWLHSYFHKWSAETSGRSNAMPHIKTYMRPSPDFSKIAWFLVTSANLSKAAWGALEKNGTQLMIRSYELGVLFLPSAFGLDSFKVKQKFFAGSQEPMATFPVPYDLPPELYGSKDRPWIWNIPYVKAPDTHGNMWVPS
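Enzyme-compound mixtures sat 15 min at room temperature, followed by a 5 min reaction with 15 nM final substrate and 10 min with AlphaScreen beads. Recombinant human Tdp1 was used at 1 nM final.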
Starred values were filed as active, the others as inactive; ? = inconclusive; . = no result shown; [ ] = another dose, or the depositor's remark. Most compounds without a hit are left out; they make up all but 16% or so of the library. Unless noted, calls come from the whole dose curve; as a rule, active = well fitted curve in the direction sought with a large enough effect; inconclusive = small, poorly fitted or top-dose-only effect, or another doubt; inactive = no such curve, though single readings can be large; an effect the other way counts as inactive or inconclusive.

SMILES	DT40 TDP1 CPT	miR-21 act	uPA generation	DT40 TDP1 no CPT	TDP1 block
COC(=O)CSc1nnc2n1C(C)(C)Cc1ccccc1-2	-1%	2%	.	10%	-8%
COc1cc(NC(=O)c2cc(S(=O)(=O)N3CCCCC3)ccc2N2CCOCC2)cc(OC)c1	21µM*	.	-16%	21µM*	0%
CSc1ccc(CN2CCN(Cc3ccc([N+](=O)[O-])cc3)CC2)cc1	?	17%	-6%	21µM*	-2%
Cc1ccc(C(=O)/C=C/c2ccc(-c3ccccc3[N+](=O)[O-])o2)cc1	?	-2%	-20%	18µM*	8%
CCN(CC)C(=O)C1CCCN(c2ncnc3c2nc2n3CCCCC2)C1 (stereo not drawn)	-23%	-5%	.	?	6%
O=C(CN1C(=O)C2CC=CCC2C1=O)Nc1ccc(F)c(Cl)c1 (stereo not drawn)	-7%	.	.	-23%	.
COc1ccccc1C(=O)c1c(N)c(-c2nc(-c3ccccc3)cs2)c2ccccn12	18µM*	24%	.	21µM*	0%
CCOc1ccc(OCCC(=O)OCC(=O)N2CCN(S(=O)(=O)c3ccc(Cl)cc3)CC2)cc1	?	?	-15%	23µM*	25µM*
COc1ccc(NC(=O)C23CC4CC(C2)CC(n2cnc(Br)n2)(C4)C3)cc1Cl	?	9%	1%	23µM*	1%
COc1ccc(CC(=O)Nc2cc(S(=O)(=O)N3CCCCC3)ccc2C)cc1	?	.	24%	21µM*	-2%
CC1CN(C(=O)c2cccc(Oc3ccccc3)c2)CC(C)O1 (stereo not drawn)	?	4%	2%	?	2%
COC(=O)C(C)Oc1ccc2c(c1)O/C(=C\c1ccco1)C2=O (stereo not drawn)	-5%	-1%	-1%	-7%	.
Cc1csc(SCc2nnc(-c3ccccc3Br)o2)n1	-26%	-42%	3%	-20%	-1%
COc1ccc(CCNC(=S)NC2CCN(Cc3ccccc3)CC2)cc1	?	25%	-2%	23µM*	7%
Cc1nnc(NC(=O)C2CCN(c3nnnn3-c3ccccc3)CC2)s1	?	-3%	2%	-13%	-3%
COc1cc(C(=O)Nc2ccc3nc(N4CCOCC4)sc3c2)cc(OC)c1OC	?	.	2%	?	4%
Cc1ccc(S(=O)(=O)N2CCOCC2)cc1NC(=O)COC(=O)Cn1c(C)csc1=O	-19%	.	10%	-3%	1%
Cc1ccc2c(c1)cc(CN(CCc1ccccc1)C(=O)N1CCOCC1)c1nnnn12	-21%	-13%	-2%	?	6%
CC(C)N1CCc2c(sc(NC(=O)c3cc4cc([N+](=O)[O-])ccc4s3)c2C(N)=O)C1	4.6µM*	-4%	-5%	4.6µM*	-3%
COc1ccccc1NC(=O)Cn1cc(S(=O)(=O)Cc2ccccc2)c2ccccc21	?	13%	.	?	11%
CC1CCN(CC(=O)Nc2cccc(C(=O)Nc3cccc(C(F)(F)F)c3)c2)CC1	?	21%	-11%	16µM*	3%
COc1ccc(-c2ccc3oc(-c4ccc(OC)cc4)c(-c4cc(OC)c(OC)c(OC)c4)c3c2)cc1	-11%	.	9%	-25%	.
COc1ccccc1/C=N/N1CCN(c2ccc(Cl)cc2)CC1	-7%	3%	4%	-17%	.
CC(=O)c1ccc(OC(C)C)c(CSC(=N)N)c1	23µM*	-1%	-10%	?	0%
Cc1nn(C)c(-c2n[nH]c(=S)n2-c2ccccc2)c1Cl	4%	-30%	3%	-3%	3%
SMILES	DT40 TDP1 CPT	miR-21 act	uPA generation	DT40 TDP1 no CPT	TDP1 block
COCCNC(=O)C1CCCN(C(=O)COCc2ccccc2)CC1 (stereo not drawn)	4%	.	.	2%	.
Cc1csc2nc(COC(=O)c3ccc(F)cc3)cc(=O)n12	?	-54%	.	16µM*	5%
Cc1ccn2c(Nc3ccccc3C)c(-c3ccc(N4CCOCC4)cc3)nc2c1	18µM*	1%	.	?	12%
CN(c1ccc(OCC(=O)Nc2nc3ccccc3s2)cc1)S(=O)(=O)c1ccccc1	-28%	-9%	-29%	5%	3%
COC(=O)c1sccc1Oc1ccc(F)cc1[N+](=O)[O-]	-1%	-2%	-2%	-24%	2%
Cc1sc(NC(=O)c2ccco2)c(CN2CCN(c3ccccc3)CC2)c1C	15µM*	-11%	10%	10µM*	1%
Cc1ccccc1Cn1cc(CCC(=O)NC(C)c2ccccc2)c2ccccc21 (stereo not drawn)	13µM*	7%	.	23µM*	10%
Cc1cc2cc(CCNC(=O)c3ccc(S(=O)(=O)N4CCOCC4)cc3)c(=O)[nH]c2cc1C	16µM*	6%	-5%	18µM*	5%
Cc1[nH]c2ccccc2c1C(=O)C(=O)NCCCn1ccnc1	-1%	-2%	5%	4%	-6%
O=C(NCc1nc(-c2ccc(C(F)(F)F)cc2)no1)Nc1ccc(F)cc1F	14%	3%	8%	-8%	4%
Cc1cc(C(=O)C(=O)N(C)C)c(C)n1-c1ccc(Cl)cc1	?	4%	5%	18µM*	4%
Cc1cc2c(cc1C)-c1nnnn1C(N1CCC(Cc3ccccc3)CC1)C(=O)N2 (stereo not drawn)	15µM*	.	.	9.2µM*	.
Nc1ccc(-c2nc3ccc(-c4nc5ccccc5o4)cc3[nH]2)cc1	15µM*	-25%	-6%	8.2µM*	-3%
Cc1ccc(C(=O)N2CCc3cc(CNC(=O)c4ccccc4F)ccc32)cc1	?	18%	.	21µM*	5%
Clc1cccc(Cl)c1C[n+]1ccc2ccccc2c1	1.6µM*	26%	-4%	1.5µM*	.
O=C(Nc1cccc(-n2cccn2)c1)C1CCCN(Cc2ccccc2F)C1 (stereo not drawn)	21µM*	-1%	-15%	?	3%
O=C(OCc1ccccc1)N1CCC2CC1c1cc(N3CCCCC3)ccc12 (stereo not drawn)	?	.	-1%	?	.
